HEK293 viab – cell viability loss counter-screen. HEK-293-SNCA-luc viability, GF-AFC fluorescence, 24 h. Potency, µM (highest dose often 57.1 µM), for the others: at the top dose activity change, negative = cytotoxicity, most hits filed as cytotoxic. 150,000 compounds, 0.12% hits;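 also: 0% = DMSO-treated cells and -100% = medium-only wells without cells; nearly all actives have a fitted effect of over 30% in size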
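HEK-293-SNCA-luc cells (1500/well) plated 24 h, then exposed 24 h to a dilution series; GF-AFC added 30 min at 37C, fluorescence 405/540 nm; normalised to medium-only and DMSO wells, Hill fit.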
3T3 cytotox – NIH 3T3 cell cytotoxicity; Potency, µM (highest dose often 96.7 µM), for the others: at the highest dose activity change, negative = cytotoxicity, usual class: inhibitors; NIH 3T3 viability, CellTiter-Glo ATP luminescence, 48-72 h; 94,000 compounds, 4.3% hits; also: nearly all actives have a fitted effect of over 55% in size
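Luminescent ATP readout (CellTiter-Glo, 10 min RT) after 48 or 72 hr compound exposure of NIH 3T3 cells seeded at 400 cells/well in 1536-well format; quantitative HTS.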
NPR1 antag – human Npr1 receptor antagonism; Potency, µM (doses to about 46.3 µM), for the others: top-dose activity change, negative = inhibition, usual class: inhibitors; 76,000 compounds, 1.6% hits; AID 1347048; HEK293 hNpr1 GloSensor cGMP, ANP-stimulated luminescence; P16066; calls by dose curve; also: nearly all actives have a fitted effect of over 60% in size
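Compound pre-incubated 30 min at room temperature on GloSensor-loaded HEK293 cells stably carrying hNpr1 and the pGS-40F cGMP biosensor. Stimulation uses hNppA at 0.1 nM final; luminescence is taken at baseline and 20 min post-agonist.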
HEK cytotox – kills HEK 293 cells | HEK 293 viability, ATP luminescence (CellTiter-Glo), 48-72 h | Potency, µM (highest dose often 115 µM), without a hit: at the highest dose activity change, negative = cytotoxicity, usual class: inhibitors | 94,000 compounds, 6.6% hits | AID 1345083; also: nearly all actives have a fitted effect of over 60% in size
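HEK 293 cells at 250 cells/well were exposed to compounds by pintool transfer for 48 or 72 hr at 37 degree Celsius, 5% CO2. Viability was read as ATP-coupled luminescence with CellTiter-Glo after 10 min at room temperature.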
FLuc inh – inhibitors of firefly (Photinus pyralis) luciferase | purified P. pyralis luciferase, luminescence, biochemical | 76,000 compounds, 2.5% hits | Potency, µM (highest dose often 115 µM), usual class: inhibitors | P08659; also: nearly all actives have a fitted effect of over 65% in size
Target sequence (P08659 whole entry, looked up): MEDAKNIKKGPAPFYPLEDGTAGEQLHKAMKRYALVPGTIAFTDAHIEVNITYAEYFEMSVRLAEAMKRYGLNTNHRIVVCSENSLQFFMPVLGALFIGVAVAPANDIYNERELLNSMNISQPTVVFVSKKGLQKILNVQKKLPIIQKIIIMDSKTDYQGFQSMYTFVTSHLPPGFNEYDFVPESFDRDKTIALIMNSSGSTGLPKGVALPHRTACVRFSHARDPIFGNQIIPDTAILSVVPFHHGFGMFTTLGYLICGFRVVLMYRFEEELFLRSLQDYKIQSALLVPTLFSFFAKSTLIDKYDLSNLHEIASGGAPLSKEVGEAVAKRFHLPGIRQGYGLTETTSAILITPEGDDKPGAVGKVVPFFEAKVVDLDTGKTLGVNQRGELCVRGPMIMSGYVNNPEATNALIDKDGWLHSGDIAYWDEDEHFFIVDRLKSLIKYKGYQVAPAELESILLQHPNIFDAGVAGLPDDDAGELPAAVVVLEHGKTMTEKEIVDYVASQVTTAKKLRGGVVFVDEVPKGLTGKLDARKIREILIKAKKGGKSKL
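Biochemical qHTS: compound (6-point titration) added to 10uM D-luciferin plus 10uM ATP in Tris acetate pH 7.5 buffer with Mg, Tween-20 and BSA, then purified enzyme at 10nM; light output imaged.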
SNCA expr inh – inhibitors of alpha-synuclein (SNCA) gene expression; HEK-293 SNCA-luciferase knock-in, luminescence, 24 h; Potency, µM (series often up to 57.2 µM), for inactives: top-dose activity change, negative = inhibition, usual class: inhibitors; 140,000 compounds, 0.17% hits; AID 1671194;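 also: plate controls were DMSO cells for no effect and cell-free wells for full effect; nearly all actives have a fitted effect of over 45% in size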
* marks the source's active call; other numbers are inactive results; i = inactive; ? = inconclusive; / = no result given; ! = not confirmed by another sample; [ ] = another dose, or the depositor's remark. Only some compounds are listed: those with a hit (about 7.4% of all), similar ones and a draw of the others. Unless noted, calls follow the shape of the dose curve; as a rule, active = well fitted curve in the direction sought with a large enough effect; inconclusive = small, poorly fitted or top-dose-only effect, or another doubt; inactive = no such curve, though single readings can be large; an effect the other way counts as inactive or inconclusive. Unless noted, % is scaled to controls: 0 for no effect and ±100 for the full control effect; potency is read from the fitted curve at half-maximal effect.

SMILES	HEK293 viab	3T3 cytotox	NPR1 antag	HEK cytotox	FLuc inh	SNCA expr inh
CC(C)c1ccc(CN2CC(CNc3cccnc3)C3(C2)CN(c2ccccc2)C3)cc1 (stereo not given)	-24%[87.6 µM]	35µM*	?	50µM*	i	-28%[87.6 µM]
Cc1noc(C)c1C(=O)N1Cc2ccccc2CC2(CCN(C)C2)C1 (stereo not given)	-26%	79µM*	/	79µM*	/	-23%
CN(Cc1cc(C[C@@H]2C[C@H](NCc3cccnc3)C2(C)C)no1)c1ccccc1	-11%[87.6 µM]	?	?	63µM*	i	-21%[87.6 µM]
C[C@@H]1C(=O)O[C@H]2[C@H]1CC[C@@]1(C)Cc3sc(NC(=O)NC4CCCCC4)nc3[C@@H](C)[C@H]21	-8%[87.6 µM]	-25%[138 µM]	-12%[70.6 µM]	?	?	-4%[87.6 µM]
Cc1nnc2ccc(N3CCCN(C(=O)NC(C)C)CC3)nn12	/	i	/	-7%[172 µM]	/	/
COc1ccc(CNC(=O)C2CN(C3CCCC3)C(=O)N2)cc1 (stereo not given)	1%[12.5 µM]	-15%[138 µM]	/	-6%[172 µM]	/	48%[87.6 µM]
CCCC(CCC)C(=O)Nc1cccc(-c2nc3cccnc3s2)c1	3%	/	/	/	/	8%
COCCNc1ncc(-c2cccc(O)c2)c2c1OCC2	-16%[87.6 µM]	-54%[174 µM]	0%[70.6 µM]	-60%[230 µM]	28µM*	33%[87.6 µM]
O=C(C1CCCC1)N1CC2(CCN(Cc3ccc(Cl)cc3)C2)Cc2ccccc21 (stereo not given)	-22%	40µM*	/	?	/	-18%
Cc1ccc(C2Cn3nnc(C(=O)N4CCC(C(=O)NCc5ccccc5F)CC4)c3CO2)cc1 (stereo not given)	7%	i	2%	-1%	22µM*	109%
COc1cccc(-c2cccc(C(=O)N3CCCC3C(=O)N3CCC(c4ccccc4)CC3)c2)c1 (stereo not given)	4%[12.5 µM]	?	/	?	/	-15%
COc1cccc(S(=O)(=O)N2CCC3(CC2)CC(OC)CCO3)c1 (stereo not given)	1%[12.5 µM]	3%	-7%	16%	i	109%
CN1CCC(N[C@H]2C[C@@H](Cc3cc(-c4ccccc4)on3)C2(C)C)CC1	?	8.9µM*	-4%[70.6 µM]	8.9µM*	i	?
O=C(C1CN(C2CCCCC2)C(=O)N1)N1CCC(Cc2ccccc2)CC1 (stereo not given)	28%[12.5 µM]	?	/	?	/	0%
COc1ccc(CCNC(=O)c2ccc3oc(-c4ccnc(Cl)c4)nc3c2)cc1	2%[12.5 µM]	-31%	/	-15%	/	?
O=C(c1cc(-c2cccc(C(F)(F)F)c2)c2nncn2n1)N1CCC(N2CCCCC2)CC1	4%	-27%	/	?	/	27%
COc1ccc(NC(=O)C2(C)CCCc3cnc(Nc4ccccc4)nc32)cn1 (stereo not given)	?	79µM*	-21%[70.6 µM]	89µM*	i	8%[87.6 µM]
Cc1cccc(-c2cccc(CN3CCC(NC(=O)NC4CCCC4)CC3)c2)c1	?	?	/	-21%	/	13%
CC(C)CN(C1CCN(C)CC1)C1CN(C(=O)c2cccs2)C1	5%	-26%	/	-23%	/	-14%
CCOC(=O)C1(Cc2cccc(Cl)c2)CCCN(C(=O)c2csc(C(C)=O)c2)C1 (stereo not given)	-10%	-19%	-17%	40µM*	?	90%
O=C(Cc1cccc(Cl)c1)N1CCCN(c2ccc3nnc(-c4ccccc4)n3n2)CC1	/	?	/	-20%	/	/
O=Nc1c(-c2c(O)[nH]c3cc(Br)ccc23)[nH]c2ccccc12	25µM*!	/	/	/	/	-5%
Cc1cc(F)ccc1NC(=O)CN1C(=O)NC2(CCC(C(C)(C)C)CC2)C1=O (stereo not given)	3%	40µM*	-2%	?	i	3%
CCC(=O)N1Cc2ccccc2CC2(CCN(CCc3ccc(C)cc3)CC2)C1	-2%	?	/	?	/	33%
Cc1nn(-c2ccccc2)c2c1C(C1CC1)N(C1CCN(C(=O)NC3CCCC3)C1)C2=O (stereo not given)	/	?	/	45µM*	/	/
SMILES	HEK293 viab	3T3 cytotox	NPR1 antag	HEK cytotox	FLuc inh	SNCA expr inh
CCOc1ccc(CC(=O)N2CCN(c3cc(-c4cccs4)[nH]n3)CC2)cc1OCC	4%	28µM*	-1%	45µM*	i	-27%
COc1cccc(-c2ccc(C(=O)NCCNC(=O)c3ccccc3F)cc2)c1	/	-28%	/	89µM*!	/	/
COCCc1nc(-c2cnc(C3CC3)nc2)n(-c2ccc(F)cc2F)n1	0%	89µM*	1%	?	i	-24%
CN(C)C[C@H]1O[C@H](Cc2cc(-c3ccc(F)cc3)on2)CC[C@@H]1O	6%[87.6 µM]	-30%[138 µM]	-18%[70.6 µM]	-29%[172 µM]	i	159%[87.6 µM]
CC(C)(C)CC(=O)N[C@H]1CC(C)(C)[C@@H]2C[C@@](C)(O)CC[C@]12CCC(=O)NCCc1c[nH]c2ccccc12	-22%	?	-2%	-11%	i	-2%
O=S(=O)(c1ccccc1)N1CCCC(Cn2c(C3CC3)nc3cccnc32)C1 (stereo not given)	-9%	?	-3%	?	i	-18%
CN1C[C@@H](NC(=O)Nc2ccccc2)C[C@H]1c1nc(-c2ccc(F)cc2)no1	-14%[87.6 µM]	?	?	56µM*	i	-26%[87.6 µM]
Cc1ccc(NC(=O)Nc2ccc(C)n(CC(=O)Nc3ccccc3)c2=O)cc1	12%	i	0%	8%	0.79µM*	88%
COc1ccc(CNC(=O)c2nc3cccnc3n(Cc3ccc(OC)cc3)c2=O)cc1	-3%[12.5 µM]	?	/	79µM*!	/	-5%
O=C(Cc1ccsc1)N1CCCn2cc(-c3ccccc3F)nc21	3%	-27%	2%	?	i	11%
Cc1ncsc1CN1CCCCC1c1nc(CCOCC2CC2)no1 (stereo not given)	2%	-36%	?	?	i	-33%
Cc1cc(NC(=O)C2CCN(c3cc(C(F)(F)F)ncn3)CC2)ccc1Br	-8%	32µM*	?	25µM*	i	-34%
COc1ccc(-c2cnc3n[nH]c(-c4ccccc4)c3n2)cc1	-10%[87.6 µM]	79µM*	-1%[70.6 µM]	89µM*	i	4%[87.6 µM]
CC(=O)c1ccc(NC(=O)Cn2c(N3CCc4ccccc4C3)nc(C)cc2=O)cc1	?	28µM*	-27%	35µM*	i	-19%
O=C(Cc1ccc(F)cc1)N1CCC2(C1)C(=O)N(CCc1ccccc1)c1ccccc12 (stereo not given)	-12%	?	16%	45µM*	i	-16%
Cn1nc(C(=O)N2CCC3(CC2)N=C(c2ccccc2)NO3)c2ccccc21	-3%	-3%	-4%	?	35µM*	74%
C=CCNC(=O)[C@@H]1Cc2cn(CC#CC)c3cccc(c23)[C@H](CC(C)C)N1	1%[87.6 µM]	?	0%[70.6 µM]	?	i	-17%[87.6 µM]
